Source: PubChem BioAssay
HIV RNase H inh-1: blocks HIV-1 RNase H cleavage of RNA/DNA duplex | actives 1.9% (n = 65,000) | RT-RNase H RNA/DNA duplex cleavage, fluorescence | P04585 | inhibition, % at 10 µM; in the data active = inhibition above about 50%
HIV RNase H inh-2: confirmation of HIV-1 reverse transcriptase RNase H inhibitors. shares compounds with HIV RNase H inh-1. Recombinant RT RNase H, fluorescent RNA/DNA duplex cleavage. inhibition, % at 10 µM. actives 39% (n = 1,000); in the data active = inhibition above about 48%; inconclusive = no clear call, values can overlap the other calls
Hits are given with their value; - = inactive; ? = inconclusive. Only a selection was taken, and hits are over-represented in it overall.

SMILES	HIV RNase H inh-1	others
Cn1cnnc1SCC(=O)Nc1sc2c(c1C(N)=O)CCC2	75	HIV RNase H inh-2=-
CCOC(=O)CSc1nc2cc(C(=O)NCc3ccco3)ccc2c(=O)n1-c1ccc(F)cc1	84	HIV RNase H inh-2=66
Cc1ccc(C(=O)CSc2ccccn2)cc1	-
Cc1cc(C)n2nc(S(=O)(=O)NC3CCCCC3)nc2n1	-
CCOC(=O)c1c(C)[nH]sc1=S	-
CN(C)c1cccc(C(=O)Nc2cccc(F)c2)c1	80	HIV RNase H inh-2=85
COC(=O)c1sc2cnccc2c1N	-
O=C(Nc1ccc2c(c1)oc1ccccc12)c1ccc2c(c1)OCO2	-
CCOC(=O)N1CCN(CCC(=O)Nc2ccc(OC(F)(F)F)cc2)CC1	-
CCC(=O)c1cc(F)c(N2CCN(S(=O)(=O)c3ccc(C)cc3)CC2)cc1C	-
NS(=O)(=O)c1ccc(NC(=O)COC(=O)CCNC(=O)NC23CC4CC(CC(C4)C2)C3)cc1	-
Cc1cccc(C)c1NC(=O)CSCCO	-
CC(=O)C1=C(C)NC(SCC(N)=O)=C(C#N)C1c1cccnc1 (configuration not stated)	61.5	HIV RNase H inh-2=-
CS(=O)(=O)N(CC(=O)NCc1ccncc1)c1cc(Cl)cc(Cl)c1	-
OCCn1c(CSc2nc3ccccc3n2CCO)nc2ccccc21	-
O=C(Nc1ccccc1-c1nc2ccccc2o1)c1ccc2c(c1)OCCO2	-
COc1cccc2cc(-c3nnc(SCC(=O)NCc4ccccc4)n3C)oc12	-
CC(C)c1ccc2oc(-c3ccc(N)cc3)nc2c1	-
CC(C)c1ccc2oc(-c3ccc(NC(=O)c4ncn[nH]4)cc3)nc2c1	74	HIV RNase H inh-2=58
CCOC(=O)Cc1csc(NC(=O)CCN2C(=O)c3ccccc3C2=O)n1	-
Cc1nn(-c2ccc(F)cc2)c(C)c1NS(=O)(=O)c1ccc(Cl)cc1	-
CCOCC(=O)Nc1nc2ccc(OCC)cc2s1	-
O=C(c1ccco1)N1CCN(C(=O)c2snc3ccc(Cl)cc23)CC1	86.4	HIV RNase H inh-2=-
C=CCn1c(=O)[nH]c2cc(C(=O)N3CCN(c4ccc(C(C)=O)cc4)CC3)ccc2c1=O	-
CCOC(=O)CSc1nc2ccccc2c(=O)n1CC1CCC(C(=O)NCc2ccco2)CC1 (configuration not stated)	-
SMILES	HIV RNase H inh-1	others
CCOC(=O)CSC1=C(C#N)C(c2ccc(OC)cc2)C2=C(CC(C)(C)CC2=O)N1 (configuration not stated)	-
Cc1nc2c(c(=O)n1CC1CCCO1)c1nc3ccccc3nc1n2Cc1ccc2c(c1)OCO2 (configuration not stated)	-
CC(=O)C1=C(C)NC(SCC(=O)c2ccc(C)cc2)=C(C#N)C1c1ccco1 (configuration not stated)	-
Cc1cc(C)nc(SCC(=O)NC2=NC(=O)C(C)S2)n1 (configuration not stated)	-
CCOC(=O)c1ccc(CSc2nnc(N)s2)cc1	-
COCCn1c(-c2cc(OC)c(OC)c(OC)c2)nc2oc3ccccc3c(=O)c2c1=O	-
CC(=O)OC(C(=O)NCc1ccco1)c1ccncc1 (configuration not stated)	-
COc1ccc(NC(C)=O)cc1NC(=O)CSc1nnc(-c2ccc(F)cc2)n1N	-
COc1ccc(C2C(C#N)=C(N)N3C(=C2C#N)Sc2ccccc23)cc1 (configuration not stated)	86.6	HIV RNase H inh-2=60.4
Cn1c(Br)nc2c1c(=O)n(CC(O)COc1ccccc1)c(=O)n2C (configuration not stated)	-
COc1ccc(C(=O)Nc2nnc(Cc3cccs3)s2)cc1OC	-
c1cncc(-c2nnc3sc(C4CCCCC4)nn23)c1	-
CCOC(=O)c1ccc2c(c1)nc(SC/C(O)=C(\C#N)c1nc3ccccc3[nH]1)n2CC	-
COC(=O)C1=C(NC(=O)c2cccc(C)c2)CCS1	-
O=C(Nc1ccc2oc(-c3ccccc3Cl)nc2c1)c1ncn[nH]1	-
N#Cc1c(N)sc(=S)c2c1CCN(Cc1ccccc1)C2	66	HIV RNase H inh-2=-
CCOC(=O)Cn1c(=O)c2c(nc(Br)n2Cc2ccc(Cl)cc2)n(C)c1=O	-
Cc1nc(SCC(=O)c2ccc(F)cc2)n[nH]1	-
Cc1cccc(C)c1NC(=O)CSCC(=O)c1ccc(O)c(O)c1	87.5	HIV RNase H inh-2=61.5
COc1cc(OC)cc(C(=O)Nc2ccc(-c3nc4ccccc4o3)cc2)c1	-
COc1ccc(OC)c(C2C(C(=O)O)c3ccccc3C(=O)N2C)c1 (configuration not stated)	65	HIV RNase H inh-2=-
O=C(C1CCC(=O)N1C1CCCCC1)N1CCN(c2ccc(F)cc2)CC1 (configuration not stated)	-
CN(Cc1ccccc1)C1CC(=O)N(c2ccc(C(=O)O)cc2)C1=O (configuration not stated)	77.2	HIV RNase H inh-2=-
CCOc1ccccc1N1C(=O)CC(Sc2ncccc2C(=O)O)C1=O (configuration not stated)	-
C=CCn1c(=O)[nH]c2cc(C(=O)N3CCN(c4cc(C)ccc4C)CC3)ccc2c1=O	80	HIV RNase H inh-2=-
SMILES	HIV RNase H inh-1	others
Cc1oc2c(CN3CCCC3)c(O)ccc2c(=O)c1-c1ccc(Br)cc1	-
COC(=O)C1=CN(CC2CCCO2)C=C(C(=O)OC)C1c1cc(OC)c(OC)c(OC)c1 (configuration not stated)	-
CCCN(CCC)S(=O)(=O)c1ccc(C(=O)Nc2nnc(-c3cc(OC)cc(OC)c3)o2)cc1	53	HIV RNase H inh-2=-
CCCNC(=O)c1c(N)n(-c2cc(OC)cc(OC)c2)c2nc3ccccc3nc12	-
CC(=O)N(C)c1ccc(NC(=O)c2cnn(C)c2)cc1	-
C=CCOC(=O)CC(NC(=O)c1ccccc1)c1ccccc1 (configuration not stated)	-
CC(C)(C)OC(=O)N1CCN(c2ccc(NC(=O)c3cc4ccccc4oc3=O)cc2)CC1	-
Cc1oc(-c2ccccc2F)nc1CSCC(=O)NCc1ccc2c(c1)OCO2	-
N=c1c(C(=O)NC2CCCCC2)cc2c(=O)n3ccccc3nc2n1CCN1CCOCC1	-
CCOc1ccc2nc(NS(=O)(=O)c3ccc4c(c3)n(C)c(=O)n4C)sc2c1	-
CCOC(=O)c1c(NC(=O)COC)sc2c1CCCC2	-
CCOC(=O)C1=C(C(C)=O)C(c2cccnc2)C(C#N)=C(N)O1 (configuration not stated)	-
CC(=O)N1CCN(CCN=CC2=C(O)CC(c3ccco3)CC2=O)CC1 (configuration not stated)	-
Cn1ncc2c1ncn1c(-c3ccccc3Cl)nnc21	-
COc1ccc(C2C(C(C)=O)=C(C)N=c3s/c(=C/c4ccc5c(c4)OCO5)c(=O)n32)cc1 (configuration not stated)	70	HIV RNase H inh-2=54
COc1cc(C(=O)OCC(=O)Nc2cc(C)on2)ccc1OCc1ccccc1Cl	52	HIV RNase H inh-2=-
COc1c[nH]n(C2CCCCC2)c(=O)c1=O	-
O=C(CSc1nnc(C2CC2)n1Cc1ccccc1)N1CCN(S(=O)(=O)c2ccccc2)CC1	-
Cc1ccccc1OCc1nc(-c2ccc(NC(=O)c3ccc4c(c3)OCO4)cc2)no1	75	HIV RNase H inh-2=87
CS(=O)(=O)N1CCN(c2nc(-c3ccccc3)cs2)CC1	-
Cc1ccc(C)c(C(C)NC(=O)C2C3CCC(O3)C2C(=O)O)c1 (configuration not stated)	-
CC1(O)c2ccccc2C(=O)N1Cc1ccccc1 (configuration not stated)	-
O=C(CSCC(=O)N1CCCCC1)OCC(=O)c1c[nH]c2ccccc12	-
Cc1cc(NC(=O)CSc2ccccc2)no1	-
COC(=O)c1c(N)sc(C(C)=O)c1C	-
